This is an account of results in paper PMC5700166.

Experiment in all cases: protein-binding microarray (PBM); PBM: ~300 nM protein, 6 mM HEPES pH 7.8, 80 mM KCl, 0.5 mM EDTA, 0.5 mM EGTA, 6% glycerol, 35 ng/ul poly-dIdC, 1% milk, 1 h, room temperature; Ap Aiptasia and Nv Nematostella (sea anemones) / Co Capsaspora / Aq Amphimedon (sponge) / Dm Drosophila / Hu human; RHD is the Rel homology domain; high values mean tight binding
Common to all, as to details: dsDNA, one strand shown

In one assay the target is T1, GST-Ap-NF-kB RHD (Exaiptasia pallida (Aiptasia), UniProt A0A913YAJ5 2-422).
T1 sequence: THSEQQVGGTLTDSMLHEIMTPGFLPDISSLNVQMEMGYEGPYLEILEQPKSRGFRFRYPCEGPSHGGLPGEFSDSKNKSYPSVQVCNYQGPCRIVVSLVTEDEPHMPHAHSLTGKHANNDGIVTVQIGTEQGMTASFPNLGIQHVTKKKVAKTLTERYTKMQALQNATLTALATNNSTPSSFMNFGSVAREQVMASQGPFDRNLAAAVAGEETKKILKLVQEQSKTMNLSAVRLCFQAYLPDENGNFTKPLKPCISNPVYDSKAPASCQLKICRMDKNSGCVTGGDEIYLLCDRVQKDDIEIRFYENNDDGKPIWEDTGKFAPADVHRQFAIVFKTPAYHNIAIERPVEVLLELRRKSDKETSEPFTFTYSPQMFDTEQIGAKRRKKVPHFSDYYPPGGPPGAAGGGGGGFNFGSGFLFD

Assay [1] addresses T2, GST-Nv-NF-kB (Cys allele) (Nematostella vectensis, UniProt E5G601 2-411).
T2 sequence: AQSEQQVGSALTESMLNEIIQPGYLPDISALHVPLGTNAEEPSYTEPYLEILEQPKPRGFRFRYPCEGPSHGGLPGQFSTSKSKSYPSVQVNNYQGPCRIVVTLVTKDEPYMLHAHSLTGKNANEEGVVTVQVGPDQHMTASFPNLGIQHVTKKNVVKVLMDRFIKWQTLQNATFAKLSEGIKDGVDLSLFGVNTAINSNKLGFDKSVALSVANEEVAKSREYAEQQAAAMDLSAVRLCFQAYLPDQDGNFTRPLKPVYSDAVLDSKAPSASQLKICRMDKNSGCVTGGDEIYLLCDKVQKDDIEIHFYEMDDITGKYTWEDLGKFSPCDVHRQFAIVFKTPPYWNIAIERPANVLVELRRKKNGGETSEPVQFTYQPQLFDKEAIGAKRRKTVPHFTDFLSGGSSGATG

The target of assay [2] is T3, GST-Nv-NF-kB (Ser allele) (Nematostella vectensis, UniProt A7UNT2 2-411).
T3 sequence: T2 sequence with Q21R, C66S, S207N, E215Q, V217A, E225K, A268E, D399E

The target of the next assay is T4, GST-Co-NF-kB (Capsaspora owczarzaki, UniProt F1ARL5 200-546).
T4 sequence: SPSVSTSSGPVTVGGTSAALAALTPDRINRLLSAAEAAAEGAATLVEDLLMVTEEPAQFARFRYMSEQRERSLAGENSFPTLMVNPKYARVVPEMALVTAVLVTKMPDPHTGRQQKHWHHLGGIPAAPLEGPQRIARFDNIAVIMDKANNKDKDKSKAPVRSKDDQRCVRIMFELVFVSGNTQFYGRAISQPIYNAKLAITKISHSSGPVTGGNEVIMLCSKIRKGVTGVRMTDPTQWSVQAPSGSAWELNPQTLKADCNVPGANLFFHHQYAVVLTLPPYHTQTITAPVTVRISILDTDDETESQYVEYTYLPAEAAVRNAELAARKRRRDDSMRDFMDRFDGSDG

In the next assay the target is T5, GST-Dm-Relish (Drosophila melanogaster, UniProt Q94527 99-473).
T5 sequence: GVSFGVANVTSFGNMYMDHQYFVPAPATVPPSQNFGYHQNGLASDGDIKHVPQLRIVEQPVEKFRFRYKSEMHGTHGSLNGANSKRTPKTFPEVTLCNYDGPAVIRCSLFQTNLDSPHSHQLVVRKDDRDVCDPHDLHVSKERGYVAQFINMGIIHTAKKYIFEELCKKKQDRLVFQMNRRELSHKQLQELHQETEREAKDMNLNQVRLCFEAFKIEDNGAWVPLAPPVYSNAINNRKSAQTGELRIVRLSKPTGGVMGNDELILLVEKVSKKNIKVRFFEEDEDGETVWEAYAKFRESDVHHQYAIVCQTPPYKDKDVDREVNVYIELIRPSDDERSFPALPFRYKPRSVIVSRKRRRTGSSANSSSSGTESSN

The target of a further assay is T6, GST-Aq-NF-kB (Amphimedon queenslandica, UniProt A9Y5G7 2-389).
T6 sequence: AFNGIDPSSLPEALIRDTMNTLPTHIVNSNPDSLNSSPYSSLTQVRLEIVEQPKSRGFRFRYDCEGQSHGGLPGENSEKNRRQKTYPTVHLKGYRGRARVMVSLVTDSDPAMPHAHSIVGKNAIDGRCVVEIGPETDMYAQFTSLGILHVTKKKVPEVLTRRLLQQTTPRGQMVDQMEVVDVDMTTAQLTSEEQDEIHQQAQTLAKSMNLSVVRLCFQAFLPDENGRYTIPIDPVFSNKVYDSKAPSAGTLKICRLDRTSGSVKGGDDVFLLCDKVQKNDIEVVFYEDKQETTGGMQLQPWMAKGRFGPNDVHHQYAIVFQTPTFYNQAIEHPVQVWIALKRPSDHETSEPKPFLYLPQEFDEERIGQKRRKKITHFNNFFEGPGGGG

In the next assay the target is GST-Hu-p50 (Homo sapiens, UniProt P19838 7-356).

Substitutions are numbered along the chain they refer to.

Chain of GST-Hu-p50 (P19838 7-356): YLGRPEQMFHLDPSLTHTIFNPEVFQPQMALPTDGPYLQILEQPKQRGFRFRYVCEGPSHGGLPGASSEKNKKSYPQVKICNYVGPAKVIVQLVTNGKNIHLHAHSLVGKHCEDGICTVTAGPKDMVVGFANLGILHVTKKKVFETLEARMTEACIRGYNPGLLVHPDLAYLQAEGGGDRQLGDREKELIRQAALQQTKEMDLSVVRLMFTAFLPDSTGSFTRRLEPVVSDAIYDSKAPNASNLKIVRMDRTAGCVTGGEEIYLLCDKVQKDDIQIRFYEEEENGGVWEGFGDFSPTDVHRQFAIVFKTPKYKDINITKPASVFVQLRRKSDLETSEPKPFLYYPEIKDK

Consider “CCGATTAACATCACGTACTTCCCTGATGTTAATCGGGTCTTGATTCGCTTGACGCTGCTG”, for which the binding signal turned out to be 1.66 z-score in the assay with GST-Ap-NF-kB RHD; 1.92 z-score in assay [1]; 1.78 z-score in assay [2]; 1.1 z-score in the assay with GST-Co-NF-kB; 7.92 z-score in the assay with GST-Dm-Relish; 3.04 z-score with GST-Aq-NF-kB. Moreover, the binding signal with GST-Hu-p50 is 1.38 z-score.

Take “CCGATTAACATCAGGGATTTTACTGATGTTAATCGGGTCTTGATTCGCTTGACGCTGCTG”: the binding signal with GST-Ap-NF-kB RHD worked out at 3.97 z-score; in assay [1], 3.99 z-score; in assay [2] it was 2.96 z-score; with GST-Co-NF-kB it was 2.36 z-score; with GST-Dm-Relish it was 7.1 z-score; with GST-Aq-NF-kB it was 5.29 z-score. Besides, the binding signal with GST-Hu-p50 amounted to 3.96 z-score.

In the case of “CCGATTAACATCAAAAACTTCCCTGATGTTAATCGGGTCTTGATTCGCTTGACGCTGCTG”, the binding signal with GST-Ap-NF-kB RHD was determined as 5.3 z-score; in assay [1] it was 5.84 z-score; in assay [2], 6.81 z-score; with GST-Co-NF-kB it was 3.89 z-score; with GST-Dm-Relish, 5.16 z-score; with GST-Aq-NF-kB, 6.27 z-score. The sequence further registered a binding signal with GST-Hu-p50 of 4.68 z-score.

As for “CCGATTAACATCAGGAAGGTCCCTGATGTTAATCGGGTCTTGATTCGCTTGACGCTGCTG”, the binding signal turned out to be 3.51 z-score in the assay with GST-Ap-NF-kB RHD; 2.97 z-score in assay [1]; 1.09 z-score in assay [2]; 1.64 z-score in the assay with GST-Dm-Relish; 5.37 z-score with GST-Aq-NF-kB; 2.52 z-score with GST-Hu-p50.

For the sequence “CCGATTAACATCAGGGAGTCACCTGATGTTAATCGGGTCTTGATTCGCTTGACGCTGCTG”, the binding signal with GST-Ap-NF-kB RHD worked out at 3.25 z-score; in assay [1], 1.16 z-score; in assay [2] it was 1.39 z-score; with GST-Dm-Relish, 8.86 z-score; with GST-Aq-NF-kB, 3.63 z-score; with GST-Hu-p50, 1.96 z-score.

For “CCGATTAACATCAGGGACTTCCATGATGTTAATCGGGTCTTGATTCGCTTGACGCTGCTG”, the binding signal in the assay with GST-Ap-NF-kB RHD turned out to be 5.02 z-score; in assay [1] it was 5.5 z-score; in assay [2] it was 5.01 z-score; with GST-Dm-Relish, 6.69 z-score; with GST-Aq-NF-kB, 5.53 z-score; in the assay with GST-Hu-p50, 4.56 z-score.

As for “CCGATTAACATCAGGGGGGGCTATGATGTTAATCGGGTCTTGATTCGCTTGACGCTGCTG”, the binding signal in the assay with GST-Ap-NF-kB RHD amounted to 4.3 z-score; in assay [1], 3.34 z-score; in assay [2] it was 3.58 z-score; with GST-Co-NF-kB it was 5.06 z-score; with GST-Dm-Relish, 4.12 z-score; with GST-Aq-NF-kB, 4.07 z-score. In the assay with GST-Hu-p50, this sequence yielded a binding signal of 4.09 z-score.

For the sequence “CCGATTAACATCACGGGATTACCTGATGTTAATCGGGTCTTGATTCGCTTGACGCTGCTG”, the binding signal with GST-Ap-NF-kB RHD was 3.75 z-score; in assay [1], 1.79 z-score; in assay [2], 2.51 z-score; in the assay with GST-Dm-Relish, 5.47 z-score; with GST-Aq-NF-kB it was 4.66 z-score; in the assay with GST-Hu-p50 it was 1.16 z-score.

Regarding “CCGATTAACATCACGGGATTTCGTGATGTTAATCGGGTCTTGATTCGCTTGACGCTGCTG”, the binding signal is 1.77 z-score with GST-Ap-NF-kB RHD; 1.88 z-score in assay [1]; 1.43 z-score in assay [2]; 3.68 z-score with GST-Dm-Relish; 1.91 z-score with GST-Aq-NF-kB; 2.12 z-score with GST-Hu-p50.

For “CCGATTAACATCAGAGAAGCCCCTGATGTTAATCGGGTCTTGATTCGCTTGACGCTGCTG”, the binding signal came to 4.39 z-score with GST-Ap-NF-kB RHD; 5.41 z-score in assay [1]; 4.05 z-score in assay [2]; 3.44 z-score in the assay with GST-Dm-Relish; 5.35 z-score in the assay with GST-Aq-NF-kB; 4.67 z-score in the assay with GST-Hu-p50.

As to “CCGATTAACATCAGGGACTTTACTGATGTTAATCGGGTCTTGATTCGCTTGACGCTGCTG”, the binding signal with GST-Ap-NF-kB RHD was determined as 5.17 z-score; in assay [1] it was 6.47 z-score; in assay [2] it was 6.59 z-score; with GST-Dm-Relish it was 7.99 z-score; with GST-Aq-NF-kB, 6.61 z-score; with GST-Hu-p50 it was 5.06 z-score.
